Assay results taken from the supplement of paper PMC4466140.

target: AgAbp1; test: SPOT peptide array binding signal intensity (averaged, normalized) (arbitrary units (background-subtracted, floor 0; scale differs between SH3 domains)); higher = stronger binding of the SH3 domain to the peptide
Outline: (§1)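 SH3 domains from four yeast species were expressed as GST fusions in E. coli BL21(DE3) and purified on glutathione Sepharose. Each was incubated at 10 μg/ml overnight at 4°C in TBS-based blocking buffer on cellulose membranes bearing synthetic 15-mer peptides, in which serines replaced cysteines. Bound protein was detected with anti-GST antibody, an HRP anti-mouse secondary and luminol, then imaged and quantified with Genespotter. The binding signal is the normalized, background-subtracted spot intensity averaged over replicates, in arbitrary units that are not the same from one domain to another.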

Row | Binder | SPOT peptide array binding signal intensity
1 | DTIDNVKSKIQDKEG | ≤ 0

target: AgBbc1; test: as above
Outline: as §1

Row | Binder | SPOT peptide array binding signal intensity
2 | DTIDNVKSKIQDKEG | ≤ 0

target: AgBem1-D1; test: as above
Outline: as §1

Row | Binder | SPOT peptide array binding signal intensity
3 | DTIDNVKSKIQDKEG | ≤ 0

target: AgBzz1-D1; test: as above
Outline: as §1

Row | Binder | SPOT peptide array binding signal intensity
4 | DTIDNVKSKIQDKEG | ≤ 0

target: AgBzz1-D2; test: as above
Outline: as §1

Row | Binder | SPOT peptide array binding signal intensity
5 | DTIDNVKSKIQDKEG | ≤ 0

target: AgCyk3; test: as above
Outline: as §1

Row | Binder | SPOT peptide array binding signal intensity
6 | DTIDNVKSKIQDKEG | ≤ 0

target: AgFus1; test: as above
Outline: as §1

Row | Binder | SPOT peptide array binding signal intensity
7 | DTIDNVKSKIQDKEG | ≤ 0

target: AgHof1; test: as above
Outline: as §1

Row | Binder | SPOT peptide array binding signal intensity
8 | DTIDNVKSKIQDKEG | ≤ 0

target: AgHse1; test: as above
Outline: as §1

Row | Binder | SPOT peptide array binding signal intensity
9 | DTIDNVKSKIQDKEG | 4

target: AgLsb1; test: as above
Outline: as §1

Row | Binder | SPOT peptide array binding signal intensity
10 | DTIDNVKSKIQDKEG | ≤ 0

target: AgLsb4; test: as above
Outline: as §1

Row | Binder | SPOT peptide array binding signal intensity
11 | DTIDNVKSKIQDKEG | ≤ 0

target: AgMyo5; test: as above
Outline: as §1

Row | Binder | SPOT peptide array binding signal intensity
12 | DTIDNVKSKIQDKEG | ≤ 0

target: AgNbp2; test: as above
Outline: as §1

Row | Binder | SPOT peptide array binding signal intensity
13 | DTIDNVKSKIQDKEG | ≤ 0

target: AgRvs167; test: as above
Outline: as §1

Row | Binder | SPOT peptide array binding signal intensity
14 | DTIDNVKSKIQDKEG | 0.5

target: AgSho1; test: as above
Outline: as §1

Row | Binder | SPOT peptide array binding signal intensity
15 | DTIDNVKSKIQDKEG | ≤ 0

target: AgSla1-D1-D2; test: as above
Outline: as §1

Row | Binder | SPOT peptide array binding signal intensity
16 | DTIDNVKSKIQDKEG | ≤ 0

target: AgSla1-D3; test: as above
Outline: as §1

Row | Binder | SPOT peptide array binding signal intensity
17 | DTIDNVKSKIQDKEG | ≤ 0

target: CaAbp1-D1; test: as above
Outline: as §1

Row | Binder | SPOT peptide array binding signal intensity
18 | DTIDNVKSKIQDKEG | ≤ 0

target: CaAbp1-D2; test: as above
Outline: as §1

Row | Binder | SPOT peptide array binding signal intensity
19 | DTIDNVKSKIQDKEG | ≤ 0

target: CaBbc1; test: as above
Outline: as §1

Row | Binder | SPOT peptide array binding signal intensity
20 | DTIDNVKSKIQDKEG | ≤ 0

target: CaBem1-D1; test: as above
Outline: as §1

Row | Binder | SPOT peptide array binding signal intensity
21 | DTIDNVKSKIQDKEG | ≤ 0

target: CaBzz1-D1; test: as above
Outline: as §1

Row | Binder | SPOT peptide array binding signal intensity
22 | DTIDNVKSKIQDKEG | 21

target: CaBzz1-D2; test: as above
Outline: as §1

Row | Binder | SPOT peptide array binding signal intensity
23 | DTIDNVKSKIQDKEG | ≤ 0

target: CaCyk3; test: as above
Outline: as §1

Row | Binder | SPOT peptide array binding signal intensity
24 | DTIDNVKSKIQDKEG | ≤ 0

target: CaFus1; test: as above
Outline: as §1

Row | Binder | SPOT peptide array binding signal intensity
25 | DTIDNVKSKIQDKEG | ≤ 0

target: CaHof1; test: as above
Outline: as §1

Row | Binder | SPOT peptide array binding signal intensity
26 | DTIDNVKSKIQDKEG | ≤ 0

target: CaHse1; test: as above
Outline: as §1

Row | Binder | SPOT peptide array binding signal intensity
27 | DTIDNVKSKIQDKEG | ≤ 0

target: CaLsb1; test: as above
Outline: as §1

Row | Binder | SPOT peptide array binding signal intensity
28 | DTIDNVKSKIQDKEG | ≤ 0

target: CaLsb4; test: as above
Outline: as §1

Row | Binder | SPOT peptide array binding signal intensity
29 | DTIDNVKSKIQDKEG | ≤ 0

target: CaMyo5; test: as above
Outline: as §1

Row | Binder | SPOT peptide array binding signal intensity
30 | DTIDNVKSKIQDKEG | ≤ 0

target: CaNbp2; test: as above
Outline: as §1

Row | Binder | SPOT peptide array binding signal intensity
31 | DTIDNVKSKIQDKEG | ≤ 0

target: CaRvs167; test: as above
Outline: as §1

Row | Binder | SPOT peptide array binding signal intensity
32 | DTIDNVKSKIQDKEG | 2

target: CaRvs167-3; test: as above
Outline: as §1

Row | Binder | SPOT peptide array binding signal intensity
33 | DTIDNVKSKIQDKEG | 2.5

target: CaSho1; test: as above
Outline: as §1

Row | Binder | SPOT peptide array binding signal intensity
34 | DTIDNVKSKIQDKEG | ≤ 0

target: CaSla1-D1-D2; test: as above
Outline: as §1

Row | Binder | SPOT peptide array binding signal intensity
35 | DTIDNVKSKIQDKEG | ≤ 0

target: CaSla1-D3; test: as above
Outline: as §1

Row | Binder | SPOT peptide array binding signal intensity
36 | DTIDNVKSKIQDKEG | ≤ 0

target: ScAbp1; test: as above
Outline: as §1

Row | Binder | SPOT peptide array binding signal intensity
37 | DTIDNVKSKIQDKEG | ≤ 0
